Screen size: about 340,000 compounds; about 8,500 (2.5%) were called active. Many of the other results were omitted from the sample, so actives are more common in it than they were. Unmarked numbers belong to inactive results.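 How the source made its calls: active means melting temperature shift of at least 10% of the positive control shift, at one fixed dose; inactive means the rest.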
Tested on: Glutamate receptor ionotropic, NMDA 3A (GRIN3A) ligand-binding domain
Assay: NR3A LBD thermal stabilization by compounds – biophysical, differential scanning fluorimetry, uHTS, primary screen (AID 1259313)
Conditions: at 25 µM, stronger effect = higher value, 0% = protein alone, 100% = glycine-bound protein

CCCc1c(C(=O)N/N=C(\C)CCc2ccc(OC)cc2)nnn1-c1nonc1N was tested. Which Tm shift relative to glycine control did it give?
The Tm shift relative to glycine control was 0.47%.

For CCC1CCCCN1CCNS(=O)(=O)c1ccc2c(c1)CCN2C(C)=O (centres undefined), which Tm shift relative to glycine control is on record?
The Tm shift relative to glycine control was -1.49%.

For CCC(C(=O)OCC(=O)Nc1ccc(C(=O)Nc2ccc(OC)cc2)cc1)c1ccccc1 (centres undefined), which Tm shift relative to glycine control is on record?
Its Tm shift relative to glycine control is 22.5% (active).

With CCOC(=O)c1sc(NC(=O)c2sc(C)nc2C)nc1C as the molecule, how does the Tm shift relative to glycine control read?
Its Tm shift relative to glycine control is 3.53%.

How did the Tm shift relative to glycine control turn out when Cc1cccc(NC(=O)Cn2c(=O)n(Cc3ccccc3)c(=O)c3c(C)c(C)sc32)c1 was run?
The Tm shift relative to glycine control was 8.62%.

How did the Tm shift relative to glycine control turn out when COc1cc(C(C)=O)ccc1OC(C)C(=O)Nc1ccc(S(=O)(=O)N2CCCC2)cc1 (centres undefined) was run?
The Tm shift relative to glycine control was 1.81%.

Cc1ccc(C(=O)Nc2nc3ccc(Cl)cc3s2)o1 was tested. Which Tm shift relative to glycine control did it give?
The Tm shift relative to glycine control was 11.1% (active).

For O=C1CSC(c2cccc(F)c2)N1c1ccc(O)cc1 (centres undefined), which Tm shift relative to glycine control is on record?
Its Tm shift relative to glycine control is -2.36%.

How did the Tm shift relative to glycine control turn out when COc1ccc(NC(=O)Nc2ccc3nc(C)c(C)nc3c2)cc1 was run?
The Tm shift relative to glycine control was 19% (active).

With COc1ccc(Cc2nnc(N/N=C/c3ccccc3O)[nH]c2=O)cc1OC as the molecule, how does the Tm shift relative to glycine control read?
The Tm shift relative to glycine control was -2.87%.

O=C(NCc1ccccn1)C1CCN(S(=O)(=O)c2ccc(Br)cc2)CC1 was tested. Which Tm shift relative to glycine control did it give?
Its Tm shift relative to glycine control is -1.11%.

For COc1ccc(NC(=O)C2=CC(c3ccc(OC)c(OC)c3)=NS(=O)(=O)N2C)cc1, which Tm shift relative to glycine control is on record?
The Tm shift relative to glycine control was -11.9%.

For O=C(CSc1ccc(-c2ccco2)nn1)Nc1cccc(F)c1, which Tm shift relative to glycine control is on record?
The Tm shift relative to glycine control was -2.4%.

Cc1cc(Cl)ccc1N1C(=O)CC(SCCC(=O)O)C1=O (centres undefined) was tested. Which Tm shift relative to glycine control did it give?
The Tm shift relative to glycine control was 2.57%.

How did the Tm shift relative to glycine control turn out when COc1cc(NC(=O)Nc2ccc(C)cc2)cc([N+](=O)[O-])c1 was run?
Its Tm shift relative to glycine control is 32.9% (active).

With CC(C)(C)NC(=O)COc1ccc(CNc2ccc3[nH]c(=O)[nH]c3c2)cc1 as the molecule, how does the Tm shift relative to glycine control read?
Its Tm shift relative to glycine control is -1.72%.

How did the Tm shift relative to glycine control turn out when CSc1nc2c(c(=O)[nH]1)C(c1cccc(Cl)c1Cl)CC(=O)N2 (centres undefined) was run?
The Tm shift relative to glycine control was -1.69%.

With CCN(CC)c1ccc(C(=O)N/N=C(\C)c2cccc(OC)c2)cc1 as the molecule, how does the Tm shift relative to glycine control read?
The Tm shift relative to glycine control was 2.58%.

How did the Tm shift relative to glycine control turn out when NC(=O)C[n+]1cccc(C(N)=O)c1 was run?
Its Tm shift relative to glycine control is -0.09%.

Which Tm shift relative to glycine control does the source give for Cc1scc(C(=O)NNC(=S)NCC(C)C)c1C here?
Its Tm shift relative to glycine control is -0.09%.

For O=C(O)Cc1ccc(NC(=O)Nc2cccc3ccccc23)cc1, which Tm shift relative to glycine control is on record?
The Tm shift relative to glycine control was -1.31%.

Which Tm shift relative to glycine control does the source give for Cc1[nH]n(C(N)=S)c(=O)c1N=Nc1ccc(Cl)cc1Cl here?
The Tm shift relative to glycine control was 15% (active).

For Cc1ccc(S(=O)(=O)N2CCCCC2)cc1NC(=O)CCNC(=O)c1ccccc1, which Tm shift relative to glycine control is on record?
Its Tm shift relative to glycine control is 10.2% (active).

For Cc1ccc(OCC(=O)N2CCN(C(=O)c3cccnc3)CC2)cc1, which Tm shift relative to glycine control is on record?
The Tm shift relative to glycine control was -1.15%.

With CCOc1cc(/C=C(/C#N)c2ccc(Cl)cc2)cc(Cl)c1OCC(=O)O as the molecule, how does the Tm shift relative to glycine control read?
Its Tm shift relative to glycine control is -1.37%.

With COc1ccccc1N1CCN(c2ncnc3sc(C)c(-c4ccccc4)c23)CC1 as the molecule, how does the Tm shift relative to glycine control read?
Its Tm shift relative to glycine control is 1.26%.

With COc1ccc(N(CC(=O)NC2CCCCCCC2)S(=O)(=O)c2c(C)nn(C)c2C)cc1 as the molecule, how does the Tm shift relative to glycine control read?
Its Tm shift relative to glycine control is -1.2%.

Which Tm shift relative to glycine control does the source give for CCOc1ccc(S(=O)(=O)Nc2nccs2)cc1 here?
Its Tm shift relative to glycine control is -0.76%.

How did the Tm shift relative to glycine control turn out when CCNC(=O)CCc1nc(-c2ccc(C(C)(C)C)cc2)no1 was run?
The Tm shift relative to glycine control was 2.39%.

How did the Tm shift relative to glycine control turn out when Cc1ccc(SCc2c(C(=O)N/N=C/c3cccnc3)nnn2-c2nonc2N)cc1 was run?
Its Tm shift relative to glycine control is 30.3% (active).

Cc1ccc(COc2ccc(C(=O)NN)cc2)cc1 was tested. Which Tm shift relative to glycine control did it give?
The Tm shift relative to glycine control was -4.77%.

How did the Tm shift relative to glycine control turn out when Cc1oc(-c2ccccc2Cl)[n+]([O-])c1C was run?
Its Tm shift relative to glycine control is 0.65%.

How did the Tm shift relative to glycine control turn out when CCN(CC)C(=O)Oc1ccc(OC(=O)N(CC)CC)cc1 was run?
Its Tm shift relative to glycine control is -0.08%.

For O=C(O)/C=C\C(=O)Nc1ccc(OCc2ccccc2)cc1, which Tm shift relative to glycine control is on record?
Its Tm shift relative to glycine control is -0.88%.

CSc1cccc(NC(=S)N(Cc2ccccc2)Cc2ccccn2)c1 was tested. Which Tm shift relative to glycine control did it give?
Its Tm shift relative to glycine control is -4.28%.

How did the Tm shift relative to glycine control turn out when COc1ccc(CCNC(=O)COC(=O)c2ccc[nH]c2=O)cc1 was run?
The Tm shift relative to glycine control was -2.27%.

With COC(=O)c1sc(N)c(C(=O)OC)c1COC(=O)CNS(=O)(=O)c1ccc(C)cc1 as the molecule, how does the Tm shift relative to glycine control read?
Its Tm shift relative to glycine control is 13.2% (active).

COc1cccc(CC2(CO)CCCN(Cc3nc(-c4cccs4)oc3C)C2)c1 (centres undefined) was tested. Which Tm shift relative to glycine control did it give?
The Tm shift relative to glycine control was -1.72%.

How did the Tm shift relative to glycine control turn out when Cc1ccc(NC(=O)c2cc(-c3ccccc3O)n[nH]2)cc1C was run?
The Tm shift relative to glycine control was 26.2% (active).

How did the Tm shift relative to glycine control turn out when CCCN(CCC)S(=O)(=O)c1cc2c(cc1Br)CCN2C(=O)CC was run?
Its Tm shift relative to glycine control is -0.99%.

With Cc1cccc(CSc2ccc(-c3cccs3)nn2)c1 as the molecule, how does the Tm shift relative to glycine control read?
The Tm shift relative to glycine control was -7.55%.

COc1ccc2nc(SCC(=O)Nc3c(C)cc(C)cc3C)[nH]c2c1 was tested. Which Tm shift relative to glycine control did it give?
The Tm shift relative to glycine control was 2.89%.

Which Tm shift relative to glycine control does the source give for Cc1ccc(-c2csc(NCCc3nc4cc(Cl)c(Cl)cc4n3CCOCCO)n2)cc1 here?
Its Tm shift relative to glycine control is -1.81%.

With CC1CCN(c2ccc(-c3ccc(NC(=O)c4ccco4)cc3)nn2)CC1 as the molecule, how does the Tm shift relative to glycine control read?
The Tm shift relative to glycine control was 5.6%.

COc1ccc(CCNC(=O)COC(=O)c2cc(=O)c3ccccc3o2)cc1 was tested. Which Tm shift relative to glycine control did it give?
The Tm shift relative to glycine control was -0.35%.

With O=c1cc(-c2ccccc2)[nH]c2cc(F)ccc12 as the molecule, how does the Tm shift relative to glycine control read?
The Tm shift relative to glycine control was -1.79%.

How did the Tm shift relative to glycine control turn out when COc1cc2ccccc2cc1C(=O)Nc1ccc(S(=O)(=O)Nc2cc(C)on2)cc1 was run?
Its Tm shift relative to glycine control is -5.06%.

With COc1ccc(Cl)cc1NC(=O)NC(C)C(C)(C)C (centres undefined) as the molecule, how does the Tm shift relative to glycine control read?
Its Tm shift relative to glycine control is -7.8%.

For COc1ccc(NC(=O)CSCc2ccc([N+](=O)[O-])cc2)cc1OC, which Tm shift relative to glycine control is on record?
Its Tm shift relative to glycine control is 4.6%.

Which Tm shift relative to glycine control does the source give for Cc1cccc(OCCNC(=S)NC(=O)c2cccnc2)c1 here?
The Tm shift relative to glycine control was 1.46%.

Which Tm shift relative to glycine control does the source give for O=C(Nc1ccccc1)Oc1cccc2cccnc12 here?
The Tm shift relative to glycine control was -3.82%.

Which Tm shift relative to glycine control does the source give for CC(=O)Nc1ccc(S(=O)(=O)NC(C)C(=O)OCCOc2ccc(F)cc2)cc1 (centres undefined) here?
Its Tm shift relative to glycine control is 22.1% (active).

For CC(=O)c1cccc(NC(=S)N2CCN(S(C)(=O)=O)CC2)c1, which Tm shift relative to glycine control is on record?
Its Tm shift relative to glycine control is -1.28%.

How did the Tm shift relative to glycine control turn out when O=C(Nc1ccc(C(=O)O)cc1)/C(=C/c1ccc([N+](=O)[O-])cc1)NC(=O)c1ccccc1 was run?
The Tm shift relative to glycine control was 0.77%.

How did the Tm shift relative to glycine control turn out when CN(C)/C=C(/C(=O)c1ccccc1)S(=O)(=O)c1ccc(Cl)cc1 was run?
The Tm shift relative to glycine control was -1.01%.

Which Tm shift relative to glycine control does the source give for C=CCn1c(=NC(=O)c2cccs2)sc2cc(NC(C)=O)ccc21 here?
Its Tm shift relative to glycine control is 2.65%.

For N#CC1=C(N)Oc2cc(O)ccc2C1C1CCCCC1 (centres undefined), which Tm shift relative to glycine control is on record?
Its Tm shift relative to glycine control is 12% (active).

COc1cc(/C=N/O)cc(Br)c1OCc1cccc(Cl)c1 was tested. Which Tm shift relative to glycine control did it give?
Its Tm shift relative to glycine control is 9.46%.

How did the Tm shift relative to glycine control turn out when Cc1cc(=O)oc2cc(OC(C)C(=O)NCCc3ccc(S(N)(=O)=O)cc3)ccc12 (centres undefined) was run?
Its Tm shift relative to glycine control is -2.25%.
